Measured values published in PubChem BioAssay (NCI).
Compounds without any hit were thinned out: in the full panel of roughly 79,000, 15% have a hit. Values without a mark were called inactive. Calls of active or inactive are those of the source. No stated cut-off is given here; in the data, active means growth inhibition above about 70%; inactive means the rest.

What was measured:
[1] = NCI Yeast Anticancer Drug Screen. Data for the rad50 strain (AID 155);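 further: 0% = growth of vehicle-only cultures of the same strain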; conditions: S. cerevisiae rad50 strain growth inhibition, active compounds read high
Procedure, shortened: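 A DNA repair-deficient yeast mutant serves as the test organism; compound-induced growth inhibition is calculated against vehicle-treated cells.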

[2] = NCI Yeast Anticancer Drug Screen. Data for the mec2-1 strain (AID 157); conditions: S. cerevisiae mec2-1 strain, active compounds read high
Procedure, shortened: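 Compounds were applied to mec2-1 yeast cells. Their growth was then compared with that of vehicle-treated cultures to give growth inhibition.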

[3] = NCI Yeast Anticancer Drug Screen. Data for the sgs1 mgt1 strain (AID 161);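 further: 0% = growth of cultures given vehicle only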; conditions: S. cerevisiae sgs1 mgt1 strain, active compounds read high
Procedure, shortened: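 Compounds are added to genetically altered yeast, and growth is compared with cultures given vehicle alone to give percent inhibition.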

[4] = NCI Yeast Anticancer Drug Screen. Data for the cln2 rad14 strain (AID 165);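 further: 0% = growth equal to vehicle treated cultures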; conditions: S. cerevisiae cln2 rad14 strain, active compounds read high
Procedure, shortened: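 Strain: cln2 rad14 yeast, altered in cell cycle control and DNA damage repair. Read-out: growth inhibition vs vehicle.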

[5] = NCI Yeast Anticancer Drug Screen. Data for the bub3 strain (AID 167); conditions: S. cerevisiae bub3 mutant strain, active compounds read high
Procedure, shortened: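 Inhibition values come from growth of compound-treated mutant yeast normalised to vehicle-treated controls.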

[6] = NCI Yeast Anticancer Drug Screen. Data for the mlh1 rad18 strain (AID 175); conditions: S. cerevisiae mlh1 rad18 strain growth inhibition, active compounds read high
Procedure, shortened: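 A repair-deficient yeast strain is exposed to test compound, and growth is scored relative to vehicle-treated controls.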

[7] = at 5.0 µM (retest, dose inferred, filed as 0.5)
[8] = at 50.0 µM (retest, dose inferred, filed as 5.0)

| SMILES | growth inhibition [1, 7] | growth inhibition [1, 8] | growth inhibition ([1]; at 50.0 µM) | growth inhibition [2, 7] | growth inhibition [2, 8] | growth inhibition ([2]; at 50.0 µM) | growth inhibition [3, 7] | growth inhibition [3, 8] | growth inhibition ([3]; at 50.0 µM) | growth inhibition [4, 7] | growth inhibition [4, 8] | growth inhibition ([4]; at 50.0 µM) | growth inhibition [5, 7] | growth inhibition [5, 8] | growth inhibition ([5]; at 50.0 µM) | growth inhibition [6, 7] | growth inhibition [6, 8] | growth inhibition ([6]; at 50.0 µM) |
| --- | --- | --- | --- | --- | --- | --- | --- | --- | --- | --- | --- | --- | --- | --- | --- | --- | --- | --- |
| COc1cc[c]([Sn]([O][Sn]([Cl])([c]2ccc(OC)cc2)[c]2ccc(OC)cc2)[c]2ccc(OC)cc2)cc1 | 47% | 95% (active) | 27.7% | 31% | 86% (active) | 32.9% | 58% | 98% (active) | 69.8% | 28% | 88% (active) | 53.5% | 50% | 96% (active) | 71.3% (active) | 55% | 94% (active) | 73.7% (active) |
| O=S(=O)(O)CNc1cc(Cl)cc(Cl)c1 | 34% | 78% (active) | 13.9% | 9% | 28% | -5% | 1% | 17% | 2.3% | 4% | 16% | -53.4% | 6% | 85% (active) | 2.1% | 8% | 33% | 41.8% |
| Clc1cccc(C2SCc3nc4ccccc4n32)c1Cl (configuration not stated) | -2% | 97% (active) | 98.6% (active) | -3% | 98% (active) | 98.4% (active) | 2% | 98% (active) | 97.5% (active) | -17% | 97% (active) | 97.4% (active) | 1% | 98% (active) | 98.5% (active) | -4% | 98% (active) | 97.1% (active) |
| CSCSCC(CO)NC(=O)/C=C/c1c(C)[nH]c(=O)[nH]c1=O (configuration not stated) | -2% | 0% | 92.5% (active) | 1% | 7% | 94.2% (active) | 1% | 4% | 93.8% (active) | -3% | -11% | 92.2% (active) | 3% | 21% | 92.8% (active) | 3% | 8% | 92.9% (active) |
| CN(C)CCOc1cc2c(c3ccccc13)-c1ccccc1C2O (configuration not stated) | 30% | 96% (active) | 98.3% (active) | 0% | 45% | 26.8% | 9% | 69% | 67.8% | 1% | 31% | 38.1% | 2% | 34% | 34.5% | 7% | 83% (active) | 72.8% (active) |
| N#C/C(=C/c1cc(I)cc(I)c1O)C(N)=O | 42% | 87% (active) | 79.8% (active) | 39% | 92% (active) | 58.6% | 69% | 97% (active) | 78.8% (active) | 41% | 90% (active) | 61.2% | 44% | 96% (active) | 80.2% (active) | 66% | 97% (active) | 71.2% (active) |
| CC(Nc1ccc(Cl)c(Cl)c1)c1ccncc1 (configuration not stated) | 1% | 98% (active) | 85.8% (active) | -36% | 95% (active) | 85.8% (active) | -26% | 98% (active) | 79.8% (active) | 32% | 98% (active) | 83.9% (active) | -47% | 99% (active) | 86% (active) | -1% | 98% (active) | 82.6% (active) |
| CC(Cc1ccccc1)NNC(C)Cc1ccccc1 (configuration not stated) | 10% | 81% (active) | 99.5% (active) | 4% | 64% | 96.2% (active) | 11% | 90% (active) | 75.5% (active) | -39% | 63% | 83.2% (active) | 16% | 91% (active) | 94.5% (active) | 7% | 83% (active) | 99.5% (active) |
| COc1ccc(N=NN2CCCC2)cc1 | 35% | 42% | 89.7% (active) | 25% | 27% | 92.5% (active) | 45% | 52% | 86.3% (active) | 46% | 56% | 89.7% (active) | 49% | 50% | 90.5% (active) | 14% | 33% | 91.2% (active) |
